{"source": "PubChem BioAssay (NCI)", "note": "Compounds without any hit were thinned out: in the full panel of roughly 83,000, 20% have a hit.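 Single-dose data. Exposure time 48 hours. Values below 10 considered active.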 Unmarked numbers belong to inactive results. Calls of active or inactive are those of the source."}
{"system": "MALME-3M melanoma", "assay": "NCI-60 one-dose screen, 48 h (100 = growth as untreated, 0 = no growth, -100 = all killed)", "details": "10 µM unless noted"}
{"smiles": "O=C(CSc1nccc(=O)[nH]1)Nc1ccc(-c2nc3ccccc3[nH]2)cc1", "growth": "101%"}
{"smiles": "N[C@@H](Cc1cn(-c2ccnc3ccccc23)nn1)C(=O)O", "growth": "95.5%"}
{"smiles": "CCOC(=O)c1c(Nc2ccccc2)nn2c(N)c(C#N)c(-c3ccc(F)cc3)nc12", "growth": "91.8%"}
{"smiles": "O=C(N/N=C/c1ccc([N+](=O)[O-])o1)c1[nH]c2ccc(Br)cc2c1-c1ccccc1", "growth": "23%"}
{"smiles": "CN(C)CCCNc1c2ccc(Cl)cc2nc2c1oc1ccc(Cl)cc12", "growth": "49.4%"}
{"smiles": "Cc1c(NC(=O)CSc2nc3sc4c(c3c(=O)n2-c2ccc(Cl)cc2)CCCC4)c(=O)n(-c2ccccc2)n1C", "growth": "102%"}
{"smiles": "CC(C)(C)Nc1nc2c(OCCc3ccccc3)cccn2c1-c1ccc(Cl)cc1", "growth": "1.51% (active)"}
{"smiles": "CN(C)CCCNc1c2ccc(Cl)cc2nc2c1oc1ccccc12", "growth": "14.6%"}
{"smiles": "COc1ccccc1C(=O)CSc1nc(Nc2ccc(S(N)(=O)=O)cc2)c2ccccc2n1", "growth": "90.2%"}
{"smiles": "COc1ccccc1/C=C/C=N/NC1=NC2C(S1)N(C)C(=O)N2C", "note": "(centres undefined)", "growth": "43.8%"}
{"smiles": "COc1cccc(N2CCN(c3ncnc4c3[nH]c3ccc(F)cc34)C[C@@H]2C)c1", "growth": "-26.4% (active)"}
{"smiles": "O=C(CSc1nnc(-c2ccc3nc(-c4ccc(Cl)cc4)[nH]c3c2)o1)Nc1ccc(C(=O)/C=C/c2ccc(Cl)cc2)cc1", "growth": "102%"}
{"smiles": "Cc1nc2cnc(N)c(C#Cc3cncc(C(=O)Nc4ccc(Cl)c(C(F)(F)F)c4)c3)c2nc1C", "growth": "39.9%"}
{"smiles": "Cc1ccc(C(=O)Nc2cccc(C(F)(F)F)c2)cc1Nc1nc(-c2cnccn2)nc2c1cnn2C", "growth": "-15.3% (active)"}
